# An excerpt weighted towards active compounds, which were near 19% of everything screened.
# HT1080 IDH1KD tx: qHTS for induction of synthetic lethality in tumor cells producing 2HG: qHTS for the HT-1080-IDH1KD cell line. hit rate 2% among 360,000. AID 686971, 2013. HT-1080 IDH1 knockdown viability, ATP luminescence, 48 h. Potency, µM (highest dose often 46.1 µM), inactives show at the top dose activity, negative = toxicity, actives largely listed as cytotoxic;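 note: potency is the fitted concentration of half-maximal effect; 0% = DMSO wells and -100% = cell-free medium wells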
#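 Viability of IDH1-knockdown HT-1080 fibrosarcoma cells was assessed by CellTiter-Glo after 48 h at 37 °C with titrated compound; concentration-effect curves were classified by fit quality and response size.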
# TDP1 cell noCPT: qHTS for Inhibitors of human tyrosyl-DNA phosphodiesterase 1 (TDP1): qHTS in cells in absence of CPT | Potency, µM (doses to about 46.2 µM), without a hit: at the top dose activity change, negative = growth inhibition, actives largely listed as inhibitors | DT40 Tdp1-/- hTDP1 cells, no CPT, ATP luminescence, 48 h | hit rate 15% among 420,000; note: potency is the fitted concentration of half-maximal effect; nearly all actives have a fitted effect of over 55% in size
#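 Compound effects on proliferation are scored in DT40 Tdp1-/-;hTDP1 cells in the absence of CPT. ATP levels (CellTiter-Glo luminescence) are recorded after a ≥48 hr, 37 °C incubation.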
# DT40 TDP1 CPT: qHTS for Inhibitors of human tyrosyl-DNA phosphodiesterase 1 (TDP1): qHTS in cells in presence of CPT | Potency, µM (top dose mostly 46.2 µM), for the others: at the highest dose activity change, negative = growth inhibition, hits mostly inhibitors | chicken DT40 Tdp1-/-;hTDP1 cells + 20 nM CPT, ATP luminescence, 48 h | AID 686979, 2013 | hit rate 12% among 420,000; note: potency is the fitted concentration of half-maximal effect; nearly all actives have a fitted effect of over 55% in size
#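 Chicken DT40 Tdp1-/- cells stably complemented with human TDP1 were seeded at 400 cells/well in medium containing 20 nM camptothecin, exposed to pin-transferred compounds, and grown at 37 °C for at least 48 hr. Viability was read as ATP luminescence.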
# HT1080-NT tox: qHTS for induction of synthetic lethality in tumor cells producing 2HG: qHTS for the HT-1080-NT fibrosarcoma cell line; HT-1080-NT fibrosarcoma viability, CellTiter-Glo ATP luminescence, 48 h; Potency, µM (doses to about 46.1 µM), without a hit: at the highest dose activity, negative = less viability, actives largely listed as cytotoxic; hit rate 1.6% among 360,000; AID 686970, 2013;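 note: NT is the 2HG producing partner of a matched IDH1 knockdown line; potency is the fitted concentration of half-maximal effect; 0% = DMSO-treated cells and -100% = media-only wells without cells; nearly all actives have a fitted effect of over 55% in size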
#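 Compounds were tested in concentration-response format on HT-1080-NT cells for 48 hours at 37 degrees C. Cell viability came from CellTiter-Glo luminescence; curves were classified by r2, response magnitude and activity.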
# ELG1 DNA repair: qHTS screen for small molecules that inhibit ELG1-dependent DNA repair in human embryonic kidney (HEK293T) cells expressing luciferase-tagged ELG1; hit rate 2.3% among 330,000; HEK293T ELG1-luciferase reporter, luminescence, 16 h; DNA damage induced by 5-fluorouridine; Potency, µM (doses to about 46.1 µM), without a hit: at the top dose activity change, negative = inhibition, actives largely listed as inhibitors; note: potency is the fitted concentration of half-maximal effect; nearly all actives have a fitted effect of over 55% in size
#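 Cells (2,000 per well) received 5-fluorouridine plus test compound or DMSO and were incubated 16 hr at 37 °C, 5% CO2. Luciferase activity was read by luminescence 30 min after ONE-Glo addition; signal suppression marked inhibition of damage-induced ELG1 function.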
# IL-1B inflam inh: qHTS for Inhibitors of Inflammasome Signaling: IL-1-beta AlphaLISA Primary Screen; hit rate 4.7% among 360,000; activity change, % at 57.5 µM; THP-1 LPS/ATP IL-1B secretion, AlphaLISA, 16 h; active compounds read low; AID 743279, 2014; in the data active = activity change below about -50%; inconclusive = mostly about -30% to -49%
#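 Secreted IL-1B measured by AlphaLISA bead assay after 16 h compound exposure of THP-1 cells; compounds (final up to 57.5 uM) added 1 h before LPS (250 ng/mL) and ATP (1.25 mM) stimulation; lower signal means less secretion.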
# Numbers without * were called inactive; ? = inconclusive; / = not tested or not shown. Unless noted, calls come from the whole dose curve; as a rule, active = well fitted curve in the direction sought with a large enough effect; inconclusive = small, poorly fitted or top-dose-only effect, or another doubt; inactive = no such curve, though single readings can be large; an effect the other way counts as inactive or inconclusive. Unless noted, % is set by controls: 0 for no effect and ±100 for the full control effect.
SMILES,HT1080 IDH1KD tx,TDP1 cell noCPT,DT40 TDP1 CPT,HT1080-NT tox,ELG1 DNA repair,IL-1B inflam inh
Nc1cc2nsnc2cc1Br,?,5.8µM*,5.8µM*,-18%,-2%,-4
COc1ccc(NC(=O)CN2C(=O)C(C)Oc3ccc(C)cc32)cc1 (stereo unspecified),21µM*,-7%,6%,?,-5%,-18
Fc1ccc(C(c2ccc(F)cc2)N2CCN(C/C=C\c3ccccc3)CC2)cc1,/,21µM*,24µM*,/,/,/
COc1cc2ncnc(NCc3cccc(F)c3F)c2cc1OC,5%,?,?,-6%,-3%,12
Cc1nn(CCCC(=O)Nc2ccccc2C(F)(F)F)c(=O)c2c1sc1ccccc12,/,?,-29%,/,/,/
COc1ccc(-n2c(CCC(=O)O)ccc2-c2ccccc2)c(OC)c1,/,-29%,-17%,/,/,/
COc1ccc(CNc2nc3ccccc3c3nc(-c4ccccc4)nn23)cc1,/,12µM*,-8%,/,/,/
Cc1ccc(-n2c(O)c(/C=N/NC(=O)C3COc4ccccc4O3)c3ccccc3c2=O)cc1 (stereo unspecified),-14%,26µM*,?,-9%,-17%,45
COc1ccc(CCNC(=O)c2cc(S(=O)(=O)N3CCC4(CC3)OCCO4)ccc2F)cc1OC,-10%,23µM*,?,-1%,9.2µM*,-7
Cc1ccc(OCc2cc(C(=O)N(C)CCc3ccccn3)no2)cc1C,-1%,?,26µM*,-5%,?,14
COc1ccc(Oc2nnnn2-c2ccccc2)cc1,3%,-4%,9%,?,?,-20
Cn1nc([N+](=O)[O-])nc1Oc1ccccc1F,-2%,-6%,-2%,12%,6%,-2
Cn1cc(S(=O)(=O)c2cccc(Cl)c2)c(=O)c2cc(F)c(N3CCN(c4ccc(F)cc4)CC3)cc21,/,-21%,7%,/,/,/
COc1ccc(CNC(=O)c2ccc3c(c2)N(Cc2ccccc2)CCS3)cc1,/,15µM*,?,/,/,/
O=[N+]([O-])c1cc(S(=O)(=O)N2CCOCC2)ccc1NS(=O)(=O)c1ccccc1,12%,-22%,21%,-2%,-6%,-83*
O=C(c1ccccc1)c1coc2c1C(=O)c1ccccc1C2=O,18µM*,?,?,16µM*,?,-28
O=C(NCc1ccccc1)C(c1ccc(F)cc1)N(Cc1cccs1)C(=O)c1cnccn1 (stereo unspecified),2%,?,?,-15%,13µM*,4
Cc1csc2nc(-c3cccc(NC(=O)c4ccc(S(N)(=O)=O)cc4)c3)cn12,/,16µM*,?,/,/,/
COc1ccc(CCn2c(=N)c(C(=O)NCc3ccco3)cc3c(=O)n4ccccc4nc32)cc1,13µM*,23µM*,?,?,16µM*,-54*
O=C(/C=C/c1ccccc1)Nc1cccc(C(=O)NC2CC2)c1,17%,-29%,-3%,13%,/,-64*
O=C(NCc1ccccc1)C(C(=O)c1ccc(F)cc1)n1ccccc1=O (stereo unspecified),7%,-21%,?,-4%,22%,-4
CCOC(=O)CNC(=O)C(Cc1ccccc1)NC(=O)OCc1ccccc1 (stereo unspecified),-1%,?,?,-2%,-3%,-26
COC(=O)Cn1c(=NC(=O)c2cc(-c3cccs3)nc3ccccc23)sc2cc(S(N)(=O)=O)ccc21,?,9.2µM*,?,-19%,9.2µM*,-12
O=C(O)Cc1cn(Cc2cccc(Cl)c2)c2ccccc12,-7%,-9%,1%,-8%,-6%,3
Cc1cccc(NC2(C(=O)O)CCCC2)c1,0%,?,12%,3%,/,26
SMILES,HT1080 IDH1KD tx,TDP1 cell noCPT,DT40 TDP1 CPT,HT1080-NT tox,ELG1 DNA repair,IL-1B inflam inh
Cc1c(NC(=S)SCc2ccccc2)c(=O)n(-c2ccccc2)n1C,-18%,23µM*,-14%,-8%,29%,-23
N#CC1=C(N)Oc2cc(N)ccc2C1c1ccsc1 (stereo unspecified),-2%,5%,0%,3%,0%,3
Clc1ccc(Nc2nc(-c3ccccc3)c3ccccc3n2)c(Cl)c1,/,-1%,-9%,/,/,/
O=S(=O)(c1cccc(F)c1)N1CCc2sccc2C1c1ccc(OC(F)(F)F)cc1 (stereo unspecified),-23%,15µM*,?,?,?,7
CCC(C)NC(=O)c1sc2ncccc2c1-n1c(C)ccc1C (stereo unspecified),/,26µM*,21µM*,/,/,/
COc1cc(CC(=O)OCC(=O)NCCc2ccc(S(N)(=O)=O)cc2)cc(OC)c1OC,7%,15%,10%,2%,14%,0
CCC(C)n1c(SCc2c(F)cccc2Cl)nc2ccsc2c1=O (stereo unspecified),/,5.8µM*,4.1µM*,/,/,/
O=C(O)c1ccc2c(=O)n3c(nc2c1)/C(=C/c1ccccc1OC(F)F)CC3,-9%,?,?,-25%,10%,-4
COc1ccc(N(C)S(=O)(=O)c2cccc(C(=O)NC3=NCCS3)c2)cc1,-1%,?,-19%,-2%,?,-8
CCSc1nc2n(n1)C(c1ccc(CC)cc1)C(C(=O)Nc1ccccc1OC)=C(C)N2 (stereo unspecified),/,23µM*,16µM*,/,/,/
COc1ccc(S(=O)(=O)NCCc2cn3nc(C)c(C)nc3n2)cc1F,15%,15%,3%,8%,14%,-2
O=C1OC[C@H]2CCCN2C(=O)[C@@H](CC(=O)N(CCO)Cc2ccccc2)C/C=C\CC[C@H]1Cc1ccc(F)cc1,-11%,21µM*,16µM*,1%,?,?
Cc1ccccc1-n1c([C@@H]2C[C@H]2c2ccccc2)n[nH]c1=S,-1%,-21%,1%,-2%,-9%,23
O=C(COc1ccccc1[N+](=O)[O-])Nc1ccc(NC(=O)c2cc3ccccc3o2)cc1,-22%,?,23µM*,-10%,-8%,-12

# Bioassay records from PubChem.
